In PubChem BioAssay (Tox21) one finds Potency data, which are given here for 40 compounds.

SMILES strings stand for the structures. Inconclusive results are not listed. Entries that show only a call come without a potency. Active and inactive are the calls of the source. The call rests on the fitted dose curve; in most records, active means well fitted inhibition curve with a large enough effect in the signal ratio in the repeat runs, with a control signal flat; inconclusive means weak or mixed curves, or effect the other way; inactive means flat fitted curve, though single readings scatter; the % refers to the signal ratio.

The target in the assay is D(2) dopamine receptor (Homo sapiens) (UniProt P14416). In words: Dopamine D2 receptor (DRD2) small molecule antagonists, cell-based qHTS assay (AID 1963595). The conditions noted are these: HEK293-DRD2 cAMP HTRF antagonist mode; series mostly up to 92.4 µM. From the text: National Center for Advancing Translational Sciences [NCATS]
Chain of D(2) dopamine receptor (Homo sapiens) (P14416 whole entry, looked up): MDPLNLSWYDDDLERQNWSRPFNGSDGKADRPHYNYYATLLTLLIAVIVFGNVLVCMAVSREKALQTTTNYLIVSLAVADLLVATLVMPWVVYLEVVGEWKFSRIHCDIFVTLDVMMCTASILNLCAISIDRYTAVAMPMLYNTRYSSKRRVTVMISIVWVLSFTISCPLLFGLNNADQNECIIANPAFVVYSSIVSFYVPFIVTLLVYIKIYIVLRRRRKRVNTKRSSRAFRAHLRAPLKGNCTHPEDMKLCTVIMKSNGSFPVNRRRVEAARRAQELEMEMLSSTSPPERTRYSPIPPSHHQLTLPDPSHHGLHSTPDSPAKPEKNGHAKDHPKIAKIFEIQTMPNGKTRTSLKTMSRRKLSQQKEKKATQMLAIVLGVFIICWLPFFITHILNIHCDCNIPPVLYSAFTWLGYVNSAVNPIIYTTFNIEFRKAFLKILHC
Division of Preclinical Innovation [DPI]
U.S. Environmental Protection Agency [EPA]
National Institutes of Environmental Health Sciences [NIEHS]
National Toxicology Program [NTP]
U.S. Food and Drug Administration [FDA]
DRD2 is the D2 subtype of the dopamine receptor, which is coupled to Gi subtype of G protein-coupled receptor. This G protein-coupled receptor inhibits adenylyl cyclase activity. The DRD2-HEK293 cell line stably expressing D2 dopamine receptor can be used for screening agonists and antagonists of interactions between D2 and its ligands. The Hek293-DRD2 cAMP assay is based on HTRF technology. It measures changes of cAMP accumulation in response to Gi coupled GPCR activation or inhibition.
Tox21 Assay Protocol Summary:
DRD2-Hek293 cells were dispensed at 600 cells/3uL/well in 1536-well white plates using a Multidrop Dispenser. After the assay plates were incubated at a 37 C/5% CO2 incubator for 24 h, 1 uL of Ro20-1724 at final concentration of 0.1 mM was transferred to the assay plate by a Flying Reagent Dispenser. Following Ro20-1724 addition, 23 nL of compound dissolved in DMSO, positive controls or DMSO only was added to the assay plates via Wako pintool station. The assay plates were incubated at room temperature for 10 min. Next, 1 uL of mixture of NKH477 (final concentration at 200 nM) and quinpirole (final concentration at 12 nM) was added into the plates. After the assay plates were incubated at room temperature for an additional 30 min, 2.5 ul/well of cAMP-d2 and 2.5 ul/well of anti-cAMP-cryptate were added respectively into the assay plates using a Flying Reagent Dispenser. The plates were incubated at room temperature for 1 h. The fluorescence intensity in the plates was measured at 340 nm excitation and 665 & 620 nm emission by an Envision plate reader.
For `Nc1cccnc1`, the Potency result was “inactive”. For `CC[n+]1ccccc1`, the Potency result was “inactive”. Under `CCCC[N+]1(C)CCCC1` stands “inactive”.

Turning to `Clc1ccc(C2(Cn3cncn3)OCCO2)c(Cl)c1`, the Potency result is “inactive”. In the case of `CN(C)[C@@H]1C(=O)C(C(N)=O)=C(O)[C@@]2(O)C(=O)C3=C(O)c4c(O)cccc4[C@@](C)(O)[C@H]3C[C@@H]12`, the Potency result is “inactive”. As for `Cc1ccc(C(=O)Cl)cc1`, the Potency result was “inactive”.

On to `CC(C)(C)OOC(=O)c1ccccc1`, for which the Potency result is “inactive”. With `CCCCSP(=O)(SCCCC)SCCCC`, the Potency result is “inactive”.

`CCN(CC)C(=O)SCc1ccc(Cl)cc1`: the Potency entry was “inactive”. For `[Cl-].[Cl-].[Cl-].[Fe+3]`, the Potency entry was “inactive”.

On to `Nc1nc(=S)[nH][nH]1`, for which the Potency result was “inactive”.

With `CCC(=O)C(CC(C)N(C)C)(c1ccccc1)c1ccccc1` (stereo not given), the Potency entry is “inactive”. With `COc1c(C(C)(C)C)cc([N+](=O)[O-])c(C)c1[N+](=O)[O-]` the entry was “inactive”; with `CCCC(=O)Cl`, “inactive”; with `CC(C)CON=O`, “inactive”. For `CCC[N+]1(C)CCCCC1`, the Potency entry was “inactive”. Turning to `CCCCNC(=O)n1c(NC(=O)OC)nc2ccccc21`, the Potency result was “inactive”. For the compound `O=c1[nH]c(=O)[nH]c(=O)[nH]1`, the Potency entry was “inactive”. As to `C=CC(=O)OCCO`, the Potency entry is “inactive”. Under `CCCOC(=O)c1cncn1C(C)c1ccccc1` (stereo not given) stands “inactive”; under `[O-][Cl+2]([O-])O`, “inactive”; under `COc1ccc(C(CN(C)C)C2(O)CCCCC2)cc1` (stereo not given), “inactive”. With `Cl/C=C/CCl` the entry was “inactive”. For `CC(C)(O)C#N`, the Potency result is “inactive”. On to `CCOP(=S)(OCC)O/N=C(\C#N)c1ccccc1`, for which the Potency entry was “inactive”. With `C[C@]12CCC(=O)C[C@@H]1CC[C@@H]1[C@@H]2CC[C@]2(C)[C@@H](O)CC[C@@H]12` the entry was “inactive”; with `CN=C=S`, “inactive”; with `CCC(=O)O[C@H]1CC[C@H]2[C@@H]3CCC4=CC(=O)CC[C@]4(C)[C@H]3CC[C@]12C`, “inactive”. With `NC(=O)c1cc([N+](=O)[O-])cc([N+](=O)[O-])c1` the entry was “inactive”; with `N#Cc1cccnc1`, “inactive”. Turning to `Fc1cc(Br)ccc1CBr`, the Potency entry is “inactive”. Under `CCCCCCCCCCCCCCCCCC(=O)O` stands “inactive”; under `CNC(=O)Oc1cccc2ccccc12`, “inactive”; under `OCCSCSCCO`, “inactive”. With `CN1C(=O)CCS(=O)(=O)C1c1ccc(Cl)cc1` (stereo not given) the entry was “inactive”. In the case of `C=CCCC#N`, the Potency result is “inactive”.

As for `NC1(c2ccccc2)CCCCC1`, the Potency entry was “inactive”.

Regarding `[CH3][Sn]([Cl])([Cl])[Cl]`, the Potency result is “inactive”. Under `CCCCCCCCCCCCBr` stands “inactive”; under `CC(C)CCON=O`, “inactive”.
